# Screening results (PubChem BioAssay)
# DT40 TDP1 CPT = qHTS for Inhibitors of human tyrosyl-DNA phosphodiesterase 1 (TDP1): qHTS in cells in presence of CPT; chicken DT40 Tdp1-/-;hTDP1 cells + 20 nM CPT, ATP luminescence, 48 h; Potency, µM (series often up to 46.2 µM), actives largely listed as inhibitors; 420,000 tested, 12% active; AID 686979, 2013; further: nearly all actives have a fitted effect of over 55% in size
#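 Chicken DT40 Tdp1-/- cells complemented with human TDP1, 400 cells/well, exposed to compounds plus 20 nM camptothecin for at least 48 h at 37 C; viability read as ATP content by CellTiter-Glo luminescence.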
# TDP1 cell noCPT = qHTS for Inhibitors of human tyrosyl-DNA phosphodiesterase 1 (TDP1): qHTS in cells in absence of CPT; Potency, µM (doses to about 46.2 µM), usual class: inhibitors; 420,000 tested, 15% active; AID 686978, 2013; DT40 Tdp1-/- hTDP1 cells, no CPT, ATP luminescence, 48 h; further: nearly all actives have a fitted effect of over 55% in size
#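 Growth of hTDP1-complemented DT40 Tdp1-knockout cells is measured by ATP luminescence after at least 48 hr compound exposure at 37 °C, with DMSO substituting for the 20 nM CPT used in the parallel screen.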
# SW480 rerep = A quantitative high throughput screen for small molecules that induce DNA re-replication in SW480 colon adenocarcinoma cells; 340,000 tested, 1.8% active; SW480 DNA re-replication, Hoechst DNA content imaging, 48 h; Potency, µM (doses to about 46.1 µM), usual class: activators; further: nearly all actives have a fitted effect of over 55% in size
#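 Per well, 250 cells were exposed to pinned compound for 48 hr. Nuclear DNA was visualised with Hoechst (40 min, 37 C) and total object intensity recorded by fluorescence scanning.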
# MCF10A rerep = A quantitative high throughput screen for small molecules that induce DNA re-replication in MCF 10a normal breast cells | MCF 10A DNA re-replication, Hoechst nuclear intensity, 48 h | Potency, µM (titrated, usually from 46.1 µM), usual class: activators | 350,000 tested, 2.9% active | AID 624296, 2012; further: nearly all actives have a fitted effect of over 50% in size
# Chronic BCR inh = qHTS Assay to Find Inhibitors of Chronic Active B-Cell Receptor Signaling; ABC-DLBCL IkBa-CBG/CBR reporter, luminescence ratio, 4 h; Potency, µM (highest dose often 46.1 µM), most hits filed as inhibitors; 340,000 tested, 0.05% active; active means well fitted inhibition curve with a large enough effect in the signal ratio, with a control signal flat, not every such curve was filed as active; inconclusive means small, poorly fitted or top-dose-only effect, or effect the other way, or a change in a side signal; the % refers to the signal ratio
#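 Concentration-response series (up to 46 uM) were applied to TMD8 dual-reporter cells for 4 h at 37C with doxycycline. Green/red ratio, after filter-overlap correction, defined %Activity; red signal alone was normalised to basal cells and zero luminescence.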
# IL1B secr inh = qHTS for Inhibitors of Inflammasome Signaling: IL-1-beta AlphaLISA Primary Screen; THP-1 LPS/ATP IL-1B secretion, AlphaLISA, 16 h; active compounds read low; activity change, % at 57.5 µM; 360,000 tested, 4.7% active; AID 743279, 2014; in the data active means activity change below about -50%; inconclusive means mostly about -30% to -49%
#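 Secreted IL-1B measured by AlphaLISA bead assay after 16 h compound exposure of THP-1 cells; compounds (final up to 57.5 uM) added 1 h before LPS (250 ng/mL) and ATP (1.25 mM) stimulation; lower signal means less secretion.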
# Numbers stand for hits; – = inactive; ? = inconclusive; · = no result given; [ ] = remark or other dose. Sampled rows, rich in hits. Any-hit rate of the full collection: about 19%. Unless noted, the call rests on the fitted dose curve; in most records, active means well fitted curve in the direction sought with a large enough effect; inconclusive means small, poorly fitted or top-dose-only effect, or another doubt; inactive means no such curve, though single readings can be large; an effect the other way counts as inactive or inconclusive.
SMILES,DT40 TDP1 CPT,TDP1 cell noCPT,SW480 rerep,MCF10A rerep,Chronic BCR inh,IL1B secr inh
COC(=O)[C@@]12C[C@@H](CC(=O)NCc3ccc(C)o3)C(=O)N(Cc3cccc4ccccc34)C1=CCC(C)(C)C2,20.6µM,16.4µM,·,·,·,–
CC(C)CC(N)c1csc(NC(=O)c2cc(C(C)(C)C)nn2Cc2ccccc2)n1 (centres undefined),7.3µM,8.2µM,·,·,·,-114
O=S1(=O)Nc2c(ccc3cccnc23)-c2ccccc21,1.2µM,1.5µM,–,–,?,-100
COC(C(=O)N/N=C/c1ccc(OCC(=O)N2CCOCC2)cc1)c1ccccc1 (centres undefined),–,–,–,–,–,–
COc1ccc(C(=O)N[C@H](C(=O)OCCCOC(=O)[C@@H](NC(=O)c2ccc(OC)cc2)C(C)C)C(C)C)cc1,23.1µM,?,–,–,·,–
CC(C)(C)OC(=O)C[C@H]1C/C=C\C[C@H](CC(=O)N(CCO)Cc2ccccc2)C(=O)N[C@H](C(C)(C)C)COC1=O,29.1µM,20.6µM,–,?,–,–
CCCCn1c(=O)c2oc3ccccc3c2n(Cc2ccc(C)cc2)c1=O,–,?,·,·,·,·
O=C1C(C=Nc2ccccc2O)=C(O)c2ccccc21,3.26µM,1.3µM,?,5.17µM,?,–
COc1ccc2cc3cc(C(=O)NCCN4CCc5ccccc5C4)oc3nc2c1,?,?,–[9.22 µM],?,–,–
O=C(NCC1CCN(Cc2cccc(Cl)c2)CC1)Nc1cc(Cl)ccc1Cl,23µM,13µM,·,·,·,·
CN(CC(=O)Nc1ccccc1Br)C(=O)c1cc(S(=O)(=O)N(C)C)ccc1N1CCCC1,–,–,–,–,–,–
CN(C)CC/C=C1\c2ccccc2COc2ccc(CC(=O)O)cc21,·,·,–,–,·,·
COc1ccc(OC)c(CC(=O)Nc2ccc3c(c2)c(=O)n(C)n3Cc2cccc(C(F)(F)F)c2)c1,29.1µM,?,·,·,·,–
CCN(CC)S(=O)(=O)c1ccc(NC(=O)Nc2cccc(C(F)(F)F)c2)cc1,2.59µM,2.59µM,–,?,?,-88.8
CN1CCN(CCNC(=O)c2ccc(CS(=O)c3ccc(Br)cc3)o2)CC1 (centres undefined),–,–,·,·,·,–
CO[C@@]1(NC(=O)CSC[C@@H](N)C(=O)O)C(=O)N2C(C(=O)O)=C(CSc3nnnn3C)CS[C@@H]21,–,–,·,·,·,·
NC(=O)[C@H]1CC2(CC(c3cccc(NC(=O)CC(c4ccccc4)c4ccccc4)c3)=NO2)CN1C(=O)C(c1ccccc1)c1ccccc1 (some centres undefined),18µM,?,–,?,–,–
O=C(CCCCCN1C(=O)c2cccc3cccc(c23)C1=O)NCc1cccnc1,2.9µM,?,–,?,?,·
COC(=O)[C@@]1(Cc2ccc(F)cc2)[C@H]2c3cc(C(=O)N(C)C)n(CCF)c3C[C@H]2CN1C(=O)c1ccccc1,?,?,·,·,·,–
O=C(c1ccco1)N1CCN(c2c([N+](=O)[O-])nn(-c3cccc(Cl)c3)[n+]2[O-])CC1,16µM,?,–,–,–,–
O=C1NC[C@H](CCCCN2CCN(Cc3ccccc3)C(=O)C2=O)N(CC2CCCCC2)C1=O,–,–,·,·,·,–
CC(C)(C)Cc1c(-c2ccccc2)nc2ccc(Cl)cn12,23.1µM,23.1µM,·,·,·,–
O=C(Nc1ccc2c(c1)OCCO2)C(CCc1ccccc1)N1CCC(Cc2ccccc2)CC1 (centres undefined),?,16.4µM,·,·,·,–
OC[C@@H]1CN(Cc2ccc(Cl)cc2)C[C@H](n2cnc3c(NCc4ccc(F)cc4)ncnc32)O1,18µM,18µM,·,·,·,–
COc1cccc(-n2c(=O)c3sc4ccccc4c3n(CC(=O)NC3CCCCC3)c2=O)c1,–,?,·,·,·,·
SMILES,DT40 TDP1 CPT,TDP1 cell noCPT,SW480 rerep,MCF10A rerep,Chronic BCR inh,IL1B secr inh
Fc1cnc(Cl)nc1NC1CCCCC1,?,?,–,–,–,–
Cc1csc(SCC(=O)Nc2cccc3nsnc23)n1,7.31µM,?,–,–,?,–
COc1ccc(S(=O)(=O)NC(C)c2ccc3c(c2)OCCO3)cc1 (centres undefined),–,–,·,·,·,–
O=C(O)c1cccc(Nc2nc3ccccc3nc2NS(=O)(=O)c2ccc(F)cc2)c1,–,–,–,–,–,–
O=C(Nc1nc(-c2cc(Cl)sc2Cl)cs1)c1ccccc1,?,?,–,20.6µM,?,–
COc1ccc(C(Nc2ccccn2)c2c(NC(=O)c3ccco3)sc(C)c2C)cc1 (centres undefined),?,?,–,–,?,?
Cc1sc2nc(C3CC3)nc(SCC(=O)N3c4ccccc4CC3C)c2c1C (centres undefined),16.4µM,20.6µM,14.6µM,9.2µM,–,–
Cc1ccc(-n2ncc3c(N(CC(C)C)CC(C)C)ncnc32)c(C)c1,20.6µM,?,·,·,?,·
O=C(Cc1c(F)cccc1Cl)NCC(=O)OCc1ccccc1,–,–,–,–,–,?
O=c1/c(=C\c2ccc(O)cc2)sc2nc(-c3ccccc3)c(-c3ccccc3)n12,?,?,–,–,?,-57.3
CC(C)n1cnnc1SCC(=O)NC(=O)c1ccccc1,?,–,–,–,–,–
C[C@H](CO)N1C[C@H](C)[C@@H](CN(C)S(=O)(=O)c2cn(C)cn2)Oc2ccc(NC(=O)Cc3ccccc3)cc2C1=O,–,–,–,–,–,–
Cc1nc2ccc(NS(=O)(=O)c3c(C)c(C)cc(C)c3C)cc2s1,?,21µM,?,?,·,–
Cc1cc(C)n(-c2nc3ccccc3c(=O)n2OCC#N)n1,0.651µM,0.651µM,16.4µM,?,?,-95.8
COc1ccc(Oc2c(Cl)cnn(-c3ccc(Cl)c(Cl)c3)c2=O)cc1,?,?,?,?,–,-113
Cc1sc2ncnc(Nc3ccc(N4CCOCC4)cc3)c2c1-c1ccccc1,16.4µM,?,–,–,?,–
Clc1cccc(N2CCN(CCCN3CCN(c4ccccc4)CC3)CC2)c1,26µM,?,?,?,·,-53
CN(C)c1cccc(-c2nnc(SCC(=O)NCc3ccco3)n2C)c1,–,–,·,·,·,·
O=C(NC(=O)N1CCN(c2ccc(F)cc2)CC1)c1ccccc1,–,–,–,–,?,–
O=C1CSC(=S)N1Cc1cccs1,?,18µM,?,?,·,–
COc1ccc(OC)c(Nc2nc(=O)c3cccnc3s2)c1,21µM,–,–,–,?,–
NC(=O)NC(CC(=O)OCC(=O)Nc1nnc(-c2ccccc2)o1)c1ccc(Cl)cc1 (centres undefined),–,–,·,·,·,–
